mHTT CaM bind = mutant huntingtin-calmodulin interaction inhibitors – biochemical, AlphaScreen, primary screen; P42858; AlphaScreen His-mHTT/GST-CaM binding, luminescence; inhibition, % at 15 µM; 190,000 tested, 3.6% active; AID 1671202, 2021;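 further: 0% = both proteins with DMSO and 100% = one protein alone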
Pf apPOL inh = Pf-apPOL inhibitors, biochemical, fluorescence | Recombinant Pf-apPOL, molecular beacon fluorescence, 1.5 h | inhibition, % at 10 µM | 210,000 tested, 0.25% active | AID 1794808, 2022
Active calls of the source: *; i = inactive; . = not tested or not shown. Sampled rows, rich in hits. Any-hit rate of the full collection: about 3.5%. No stated cut-off is given here; in the data, active means inhibition above about 50%; inactive means the rest.

SMILES	mHTT CaM bind	Pf apPOL inh
Nc1nc(-c2ccccc2)cc(=S)s1	51.3*	.
COc1ccc(I)cc1S(=O)(=O)N1CC(C)OC(C)C1 (stereo not given)	0.0	-3.6
O=C(c1ccc(C(F)(F)F)s1)N1CCN(c2nc(CN3CCOCC3)cs2)CC1	9.7	-3.6
CCCCC(=O)NC(c1cccs1)c1cc(Cl)c2cccnc2c1O (stereo not given)	28.0	-3.7
CCc1c(C)c(C#N)c2nc3ccccc3n2c1NCCC(C)C	-14.0	-2.2
Cc1ccc(C(=O)CN2C(C(=O)c3ccccc3)=C(N(C)C)c3ccccc3S2(=O)=O)c(C)c1	55.0*	4.2
Cc1ccc(C2CC(c3ccccc3)=Nc3ccccc3S2)cc1 (stereo not given)	.	-6.7
O=C(Nc1ccc(Nc2cc(-n3cccn3)ncn2)cc1)c1ccco1	100.1*	-30.8
Cc1nn(CCCC(=O)Nc2cccc(Cl)c2Cl)c(C)c1[N+](=O)[O-]	-5.0	-12.1
OC(c1ccc2c(c1)OCO2)c1nccc2ccccc12 (stereo not given)	5.0	-6.6
CCn1ccc(C(=O)NC2CCN(c3nnc4ccc(C(F)(F)F)cn34)CC2)n1	1.7	-5.2
CC(=O)c1ccc(NC(=O)CN2CCC(c3nc(-c4ccccc4)no3)CC2)cc1	8.5	-0.5
COc1ccc2c(c1)CN(c1ccc(Cl)cc1)CO2	51.0*	-8.1
Cc1ccc2nc(C(=O)Nc3cccc(Cl)c3)cc(N3CCOCC3)c2c1	-1.8	0.3
O=C(NCc1ccccc1Cl)c1ccc2c(c1)ncn2-c1ccc(F)c(F)c1	28.0	-5.8
O=C(c1cccnc1N1CCOCC1)N1CCCC1	-5.4	-3.7
COc1ccc(C2CC(=O)Nc3n[nH]c(-c4ccc(Cl)cc4)c32)cc1OC (stereo not given)	4.8	-1.3
Cc1ccc(C(NC(=O)C(C)C)c2ccc3cccnc3c2O)cc1 (stereo not given)	100.0*	2.0
O=C1N=c2ccc(F)cc2=C1c1sc(=Nc2ccccc2)n(-c2ccccc2)c1O	32.6	.
CNC(=O)c1cc(C)nc2ccc(C)cc12	-1.2	83.9*
CC(Oc1ccccc1)C(=O)N1CCc2c(nc3cc(-c4ccccc4)[nH]n3c2=O)C1 (stereo not given)	9.7	3.9
O=C(NC(Nc1ccc(Cl)cc1)C(Cl)(Cl)Cl)c1cccc([N+](=O)[O-])c1 (stereo not given)	99.0*	-2.4
CCCCC1(CO)C(=O)N(c2ccccc2)N(c2ccccc2)C1=O	.	-12.4
O=C1/C(=C/C2CCCO2)CC/C1=C\C1CCCO1 (stereo not given)	67.8*	.
Cc1ccc(S(=O)(=O)NC(=O)Nc2ccc(Cl)c(C(F)(F)F)c2)cc1	-7.0	-2.0
SMILES	mHTT CaM bind	Pf apPOL inh
N#CC1=C(N)N(c2ccccc2C#N)C2=C(C(=O)CCC2)C1c1ccc2c(c1)OCO2 (stereo not given)	7.0	-4.5
Cn1ccc2c(N3CCCC3)cc3c(c21)C1CCC3O1 (stereo not given)	39.3	-3.1
O=C(O)c1cc(N2C(=O)/C(=C/c3ccc(Cl)cc3)C=C2c2ccccc2)ccc1O	74.0*	-2.9
CCC(C)NC(=O)N1CCN(Cc2nc3cccnc3n2-c2ccc(OC)cc2)CC1 (stereo not given)	3.4	-4.6
Cc1cc(OCC(=O)Nc2c(C)cccc2C)nc(N2CCCC2)n1	-0.4	-0.4
COc1cc(C(=O)Nc2ccc(OCc3ccccc3)cc2)c([N+](=O)[O-])cc1OC	-0.2	4.0
O=C(NC(Nc1ccc(Cl)cc1Cl)C(Cl)(Cl)Cl)c1ccco1 (stereo not given)	51.0*	9.5
Cc1c(C(=O)NC(C)CC(C)C)cnc2c(-c3cccc(C(F)(F)F)c3)cnn12 (stereo not given)	19.1	0.9
Cc1ccc2nc(C(=O)NCCN3CCCCC3)cn2c1	-3.9	-2.5
O=S(=O)(Nc1ccccn1)c1ccc2[nH]c3c(c2c1)CCCCC3	2.1	-1.6
Cc1cc(=O)[nH]c(-n2nc(C3CC3)cc2NC(=O)C2(c3ccc(Cl)cc3)CCCC2)n1	57.2*	-71.3
Cc1ccn2c(NC(=O)C3CCCC3)c(-c3ccccc3)nc2c1	36.4	1.5
Cc1nc(-c2nnc(NC(=O)c3cc(Cl)cc(Cl)c3)o2)cs1	30.8	8.9
COc1ccc(N=C2C(=O)Nc3ccc(C)c(Br)c32)cc1	64.0*	2.0
COc1ccc(NC(=O)C[C@H]2C(=O)N(Cc3cccnc3)C[C@@H]2Cc2ccccc2)cc1	18.3	-5.4
Cc1ccc(C(=O)N2CCCC2C(=O)NCCc2csc(-c3ccccc3)n2)cc1C (stereo not given)	3.1	-1.7
CCC(=O)N1CCCC(c2ccnc(Nc3ccc(C)cc3)n2)C1 (stereo not given)	56.4*	-12.2
COCCn1c(-c2ccccc2)cnc1SCC(=O)Nc1ccccc1	0.2	-15.3
O=c1[nH]c(CN2CCCCC2)nc2c1oc1ccccc12	4.0	69.3*
COCCn1c(CC2CCN(C(=O)c3ccccc3)C2)nc2cccnc21 (stereo not given)	-3.9	-5.8
O=C(CN1CCN(C2c3ccccc3-c3ccccc32)CC1)Nc1ccc(F)cc1	46.0	3.3
CCOc1ccccc1NC(=O)c1c(NCc2ccccn2)sc2c1CCCC2	30.0	-26.7
COc1cc(/C=C2/C(=O)N(c3ccc(C(=O)O)cc3)N=C2C)cc(OC)c1OC	1.0	-0.2
CCN1C(=O)C(O)(CC(=O)c2ccccc2OC)c2ccccc21 (stereo not given)	0.5	1.4
O=C1CCCC2=C1C(c1ccccc1Cl)n1c(nc3ccccc31)N2 (stereo not given)	-5.0	-11.8
SMILES	mHTT CaM bind	Pf apPOL inh
O=S(=O)(Nc1nccs1)c1ccc(N=Cc2cc(Br)ccc2O)cc1	88.0*	7.5
COc1ccccc1NC(=O)CN1CCC2(CC1)N=C(c1cccc(Cl)c1)C(=O)N2	97.0*	1.9
O=C(CN1CCC2(CC1)N=C(c1cccc(Cl)c1)C(=O)N2)Nc1ccc2c(c1)OCO2	52.9*	-0.7
OCCNc1nc(NCCc2cccs2)nc2c1cnn2-c1ccc(F)cc1	56.4*	-5.2
Cc1cccc(NC(=O)C2CCN(c3cc(C(=O)N4CCCC4)ccn3)CC2)c1	11.9	-1.1
Cc1ccc(CNC(=O)c2nnn(-c3ccc4c(c3)OCCO4)c2N)cc1	5.0	-4.1
COc1cc(N2C(=O)NC3CC2(C)Oc2c(OC)cccc23)cc(OC)c1OC (stereo not given)	-3.9	-3.6
Cc1nn(C2CCS(=O)(=O)C2)c(C)c1N1CCN(C(=O)c2cc3ccccc3[nH]2)CC1 (stereo not given)	54.0*	-19.2
Clc1cc2cccnc2c2ncccc12	100.1*	.
COC(=O)c1ccc(C(=O)Nc2nnc(-c3ccn(C(C)C)n3)o2)cc1	64.6*	-2.6
Cc1ccc(CN2CCC(C(=O)N3CCN(c4ccccc4F)CC3)CC2)cc1	16.4	-4.3
c1ccc(-c2nc(-c3ccccn3)nc(-c3ccccn3)n2)nc1	19.2	.
CN1C(=CC=C2C(=O)Oc3ccccc3C2=O)C(C)(C)c2ccccc21	-6.8	i
O=S(=O)(Cc1ccc(C(F)(F)F)cc1)c1c[nH]c2ccccc12	14.0	-0.1
CCCC(=O)N(CCN1CCOCC1)c1nc2ccc(Br)cc2s1	25.9	-9.3
COc1ccc(Cc2[nH]n3c(=O)cc(-c4ccc([N+](=O)[O-])cc4)nc3c2-c2ccccc2)cc1	71.1*	6.1
N=C1NC(=O)C(CC(=O)Nc2ccc(Br)cc2)S1 (stereo not given)	4.0	0.4
Cc1ccc(/C=C2\Sc3ccccc3N(CC(=O)NCc3ccccn3)C2=O)cc1	80.0*	-1.1
CC(=O)N(C1=C(N2CCOCC2)C(=O)c2ccccc2C1=O)c1ccc(Cl)c(Cl)c1	95.8*	-7.7

Source: PubChem BioAssay
